The supplement of paper PMC10849652
The full data set covers some 8,800 targets. This sample favours those with a hit. About 0.5% of all pairs of compound and target were hits.

Columns and labels:
Test in all cases: log2 fold change, soluble protein after heating vs DMSO (PISA); higher = thermal stabilisation; K562 lysate, 10 uM; active = over 0.2 and 3.5 SD of the protein, either way, in both replicates (recomputed)
[1] = compound: Cc1cn(-c2cc(NC(=O)c3ccc(C)c(Nc4nccc(-c5cccnc5)n4)c3)cc(C(F)(F)F)c2)cn1 [nilotinib]
Summary of the method: (§1)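 The values are log-two fold changes in thermal stability compared with solvent controls and come from duplicates. They were obtained by TMTpro 16plex LC-MS/MS, with channel sums equalised, on the supernatant after 21,000xg for 90 min. That supernatant came from crude K562 extract at 1 mg/mL protein treated with 10 μM compound for 30 min, heated for 3 min across 48°C-58°C, pooled and brought to 0.5% NP-40 at 4°C.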

[2] = compound: Cc1nc(Nc2n[nH]c3c2CN(C(=O)N[C@H](CN(C)C)c2ccccc2)C3(C)C)c2sccc2n1
Summary of the method: as §1

[3] = compound: Cc1nc(Nc2ncc(C(=O)Nc3c(C)cccc3Cl)s2)cc(N2CCN(CCO)CC2)n1 [dasatinib]
Summary of the method: as §1

[4] = compound: Cc1ncc(-c2ccnc(Nc3ccc(S(C)(=O)=O)cc3)n2)n1C(C)C
Summary of the method: as §1

[5] = compound: Cn1cc(-c2ccc3c(c2)CCN3C(=O)Cc2cccc(C(F)(F)F)c2)c2c(N)ncnc21
Summary of the method: as §1

[6] = compound: Cn1cc(CNCC2CCN(c3ncc(C(=O)NO)cn3)CC2)c2ccccc21 [quisinostat]
Summary of the method: as §1

[7] = compound: Cn1cncc1[C@@](N)(c1ccc(Cl)cc1)c1ccc2c(c1)c(-c1cccc(Cl)c1)cc(=O)n2C [tipifarnib]
Summary of the method: as §1

[8] = compound: NC(=O)Nc1cc(-c2cccc(F)c2)sc1C(=O)N[C@H]1CCCNC1
Summary of the method: as §1

[9] = compound: NC(=O)c1cnc(N[C@@H]2CCCC[C@@H]2N)nc1Nc1cccc(-n2nccn2)c1
Summary of the method: as §1

[10] = compound: NC1(c2ccc(-c3nc4ccn5c(=O)[nH]nc5c4cc3-c3ccccc3)cc2)CCC1
Summary of the method: as §1

[11] = compound: NCC(=O)Nc1ccc(-n2nc(C(F)(F)F)cc2-c2ccc3c(ccc4ccccc43)c2)cc1
Summary of the method: as §1

[12] = compound: O=C(CCCCCCC(=O)Nc1ccccc1)NO [vorinostat]
Summary of the method: as §1

[13] = compound: O=C(O)c1ccc2c(c1)nc(Nc1cccc(Cl)c1)c1ccncc12 [silmitasertib]
Summary of the method: as §1

[14] = compound: O=C1NC(=O)C(c2cnc3ccccn23)=C1c1cn2c3c(cc(F)cc13)CN(C(=O)N1CCCCC1)CC2
Summary of the method: as §1

[15] = compound: c1cn2cc(-c3ccc4cn[nH]c4c3)nc(Nc3ccc(N4CCOCC4)cc3)c2n1 [entospletinib]
Summary of the method: as §1

Measured: log2 fold change

CMBL (UniProt Q96DG6)
inactive: [1] -0.029 | [2] 0.054 | [3] 0.155 | [4] 0.006 | [5] -0.025 | [6] -0.047 | [7] -0.001 | [8] -0.027 | [9] -0.023 | [10] 0.149 | [11] -0.065 | [12] 0.09 | [13] 0.042 | [14] 0.071 | [15] 0.037

DCP1A (UniProt Q9NPI6)
Sequence of UniProt Q9NPI6 (Q9NPI6 whole entry, looked up): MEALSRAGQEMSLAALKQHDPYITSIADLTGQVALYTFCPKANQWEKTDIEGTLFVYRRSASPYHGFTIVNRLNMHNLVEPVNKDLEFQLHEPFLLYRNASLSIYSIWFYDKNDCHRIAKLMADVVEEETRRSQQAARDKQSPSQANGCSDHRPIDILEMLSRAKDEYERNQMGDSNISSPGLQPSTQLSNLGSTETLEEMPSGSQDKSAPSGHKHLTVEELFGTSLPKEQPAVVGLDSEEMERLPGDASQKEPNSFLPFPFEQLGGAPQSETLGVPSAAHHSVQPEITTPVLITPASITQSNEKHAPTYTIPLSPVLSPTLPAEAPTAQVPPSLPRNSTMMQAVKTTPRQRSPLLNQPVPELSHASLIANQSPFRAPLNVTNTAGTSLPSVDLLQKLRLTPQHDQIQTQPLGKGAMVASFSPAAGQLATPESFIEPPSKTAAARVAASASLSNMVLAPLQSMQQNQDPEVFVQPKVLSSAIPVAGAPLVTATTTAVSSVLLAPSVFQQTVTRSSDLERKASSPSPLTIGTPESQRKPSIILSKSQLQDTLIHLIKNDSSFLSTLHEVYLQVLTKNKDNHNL
active: [12] -0.234
inactive: [1] 0.022 | [2] 0.117 | [3] -0.052 | [4] -0.023 | [5] -0.001 | [6] -0.042 | [7] 0.039 | [8] 0.008 | [9] -0.041 | [10] -0.03 | [11] -0.03 | [13] 0.022 | [14] 0.011 | [15] 0.027

CLUH, A0A494C0R8
inactive: [1] 0.026 | [2] 0.146 | [3] 0.028 | [4] -0.022 | [5] 0.015 | [6] -0.165 | [7] -0.033 | [8] 0.022 | [9] -0.045 | [10] 0.046 | [11] -0.115 | [12] 0.028 | [13] 0.069 | [14] 0.033 | [15] 0.033

DFFB (UniProt O76075)
active: [12] 0.258
inactive: [1] 0.192 | [2] -0.062 | [3] 0.008 | [4] 0.155 | [5] 0.012 | [6] 0.038 | [7] -0.013 | [8] -0.049 | [9] 0.026 | [10] -0.047 | [11] -0.003 | [13] -0.025 | [14] 0.013 | [15] -0.011

DAZAP1 (UniProt Q96EP5)
inactive: [1] -0.066 | [2] 0.04 | [3] 0.015 | [4] 0.044 | [5] -0.016 | [6] 0.118 | [7] -0.039 | [8] 0.005 | [9] 0.01 | [10] -0.008 | [11] 0.032 | [12] -0.031 | [13] 0.014 | [14] 0.032 | [15] -0.001

DOCK7 (UniProt Q96N67)
active: [12] -0.348
inactive: [1] 0.005 | [2] -0.002 | [3] 0.01 | [4] -0.03 | [5] 0.029 | [6] -0.039 | [7] -0.01 | [8] 0.048 | [9] 0.036 | [10] -0.062 | [11] 0.032 | [13] 0.053 | [14] -0.019 | [15] -0.039

CLCN3 (UniProt P51790)
Sequence of UniProt P51790 (P51790 whole entry, looked up): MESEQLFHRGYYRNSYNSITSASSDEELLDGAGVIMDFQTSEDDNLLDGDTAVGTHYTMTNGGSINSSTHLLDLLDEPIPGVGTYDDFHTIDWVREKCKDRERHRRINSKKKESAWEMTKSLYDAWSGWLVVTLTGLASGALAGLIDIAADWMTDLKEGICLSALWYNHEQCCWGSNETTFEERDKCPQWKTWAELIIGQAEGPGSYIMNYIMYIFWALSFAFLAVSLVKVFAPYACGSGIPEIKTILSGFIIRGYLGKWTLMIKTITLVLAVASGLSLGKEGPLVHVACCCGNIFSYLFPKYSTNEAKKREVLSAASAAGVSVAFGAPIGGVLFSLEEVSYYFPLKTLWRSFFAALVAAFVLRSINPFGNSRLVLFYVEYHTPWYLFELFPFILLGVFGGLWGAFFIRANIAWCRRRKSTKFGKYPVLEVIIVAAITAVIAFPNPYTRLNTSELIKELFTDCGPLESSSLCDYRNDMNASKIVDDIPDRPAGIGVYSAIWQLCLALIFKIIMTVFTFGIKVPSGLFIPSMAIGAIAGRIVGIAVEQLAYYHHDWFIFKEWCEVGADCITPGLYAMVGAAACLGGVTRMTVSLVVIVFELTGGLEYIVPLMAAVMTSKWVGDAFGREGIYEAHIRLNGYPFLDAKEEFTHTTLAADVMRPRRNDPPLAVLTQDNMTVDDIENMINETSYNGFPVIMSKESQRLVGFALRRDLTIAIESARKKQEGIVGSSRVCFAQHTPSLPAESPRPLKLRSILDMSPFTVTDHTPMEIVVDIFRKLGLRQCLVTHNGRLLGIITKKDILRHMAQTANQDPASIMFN
inactive: [1] 0.15 | [2] -0.043 | [3] -0.033 | [4] 0.117 | [5] 0.046 | [6] 0.056 | [7] -0.097 | [8] -0.064 | [9] -0.002 | [10] 0.071 | [11] -0.165 | [12] -0.171 | [13] 0.118 | [14] -0.245 | [15] 0.025

DBF4 (UniProt Q9UBU7)
Sequence of UniProt Q9UBU7 (Q9UBU7 whole entry, looked up): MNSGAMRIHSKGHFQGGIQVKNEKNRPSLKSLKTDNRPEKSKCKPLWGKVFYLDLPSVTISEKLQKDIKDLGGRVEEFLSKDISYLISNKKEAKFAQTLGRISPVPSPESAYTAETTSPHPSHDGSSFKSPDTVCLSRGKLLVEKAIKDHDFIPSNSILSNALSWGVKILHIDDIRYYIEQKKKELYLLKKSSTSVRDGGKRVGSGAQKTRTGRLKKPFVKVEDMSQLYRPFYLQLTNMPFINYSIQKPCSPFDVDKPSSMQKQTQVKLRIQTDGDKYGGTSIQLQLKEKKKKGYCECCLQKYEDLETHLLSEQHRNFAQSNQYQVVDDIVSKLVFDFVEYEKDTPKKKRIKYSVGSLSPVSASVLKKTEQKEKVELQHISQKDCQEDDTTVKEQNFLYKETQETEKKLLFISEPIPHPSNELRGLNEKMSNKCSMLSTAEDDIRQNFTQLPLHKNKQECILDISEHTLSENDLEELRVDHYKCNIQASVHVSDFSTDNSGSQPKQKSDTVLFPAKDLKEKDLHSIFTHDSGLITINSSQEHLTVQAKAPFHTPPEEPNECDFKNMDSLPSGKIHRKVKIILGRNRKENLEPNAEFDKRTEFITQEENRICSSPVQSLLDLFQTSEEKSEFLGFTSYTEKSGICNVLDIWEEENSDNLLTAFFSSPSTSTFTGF
inactive: [1] 0.05 | [2] 0 | [3] 0.091 | [4] 0.17 | [5] -0.021 | [6] 0.038 | [7] -0.146 | [8] 0.043 | [10] 0.07 | [11] 0.059 | [12] -0.226 | [13] -0.138 | [14] 0.028 | [15] 0.002

CORO7 (UniProt P57737)
Sequence of UniProt P57737 (P57737 whole entry, looked up): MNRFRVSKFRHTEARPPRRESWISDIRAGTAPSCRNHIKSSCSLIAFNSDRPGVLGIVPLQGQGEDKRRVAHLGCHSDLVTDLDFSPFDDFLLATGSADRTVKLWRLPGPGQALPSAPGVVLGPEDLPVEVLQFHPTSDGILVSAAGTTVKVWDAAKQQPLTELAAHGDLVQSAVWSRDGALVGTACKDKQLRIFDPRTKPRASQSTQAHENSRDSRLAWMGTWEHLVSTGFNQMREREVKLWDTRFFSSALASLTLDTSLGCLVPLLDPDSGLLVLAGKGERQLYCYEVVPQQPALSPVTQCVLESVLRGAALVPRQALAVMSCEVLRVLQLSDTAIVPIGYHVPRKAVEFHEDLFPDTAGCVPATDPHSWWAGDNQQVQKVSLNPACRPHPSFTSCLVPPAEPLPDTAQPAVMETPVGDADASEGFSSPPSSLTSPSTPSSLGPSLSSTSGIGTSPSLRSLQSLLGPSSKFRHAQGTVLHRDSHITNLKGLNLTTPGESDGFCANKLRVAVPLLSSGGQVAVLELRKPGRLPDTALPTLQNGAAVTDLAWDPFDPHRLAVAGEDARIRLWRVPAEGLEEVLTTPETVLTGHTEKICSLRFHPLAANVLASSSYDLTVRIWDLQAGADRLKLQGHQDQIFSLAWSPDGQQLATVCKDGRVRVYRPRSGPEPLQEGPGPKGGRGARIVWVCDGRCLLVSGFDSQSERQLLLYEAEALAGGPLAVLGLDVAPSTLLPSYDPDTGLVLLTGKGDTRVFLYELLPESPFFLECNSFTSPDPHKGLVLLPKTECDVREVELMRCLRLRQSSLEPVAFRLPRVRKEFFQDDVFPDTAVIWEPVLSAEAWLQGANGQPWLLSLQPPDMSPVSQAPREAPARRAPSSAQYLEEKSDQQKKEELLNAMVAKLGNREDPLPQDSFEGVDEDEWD
inactive: [1] -0.102 | [2] 0.136 | [3] 0.024 | [4] -0.072 | [5] 0.119 | [6] 0.171 | [7] -0.051 | [8] 0.088 | [10] 0.183 | [11] -0.053 | [12] -0.019 | [13] -0.017 | [14] 0.019 | [15] -0.045

CLIP1 isoform 2 (UniProt P30622)
Sequence of UniProt P30622 (P30622 whole entry, looked up): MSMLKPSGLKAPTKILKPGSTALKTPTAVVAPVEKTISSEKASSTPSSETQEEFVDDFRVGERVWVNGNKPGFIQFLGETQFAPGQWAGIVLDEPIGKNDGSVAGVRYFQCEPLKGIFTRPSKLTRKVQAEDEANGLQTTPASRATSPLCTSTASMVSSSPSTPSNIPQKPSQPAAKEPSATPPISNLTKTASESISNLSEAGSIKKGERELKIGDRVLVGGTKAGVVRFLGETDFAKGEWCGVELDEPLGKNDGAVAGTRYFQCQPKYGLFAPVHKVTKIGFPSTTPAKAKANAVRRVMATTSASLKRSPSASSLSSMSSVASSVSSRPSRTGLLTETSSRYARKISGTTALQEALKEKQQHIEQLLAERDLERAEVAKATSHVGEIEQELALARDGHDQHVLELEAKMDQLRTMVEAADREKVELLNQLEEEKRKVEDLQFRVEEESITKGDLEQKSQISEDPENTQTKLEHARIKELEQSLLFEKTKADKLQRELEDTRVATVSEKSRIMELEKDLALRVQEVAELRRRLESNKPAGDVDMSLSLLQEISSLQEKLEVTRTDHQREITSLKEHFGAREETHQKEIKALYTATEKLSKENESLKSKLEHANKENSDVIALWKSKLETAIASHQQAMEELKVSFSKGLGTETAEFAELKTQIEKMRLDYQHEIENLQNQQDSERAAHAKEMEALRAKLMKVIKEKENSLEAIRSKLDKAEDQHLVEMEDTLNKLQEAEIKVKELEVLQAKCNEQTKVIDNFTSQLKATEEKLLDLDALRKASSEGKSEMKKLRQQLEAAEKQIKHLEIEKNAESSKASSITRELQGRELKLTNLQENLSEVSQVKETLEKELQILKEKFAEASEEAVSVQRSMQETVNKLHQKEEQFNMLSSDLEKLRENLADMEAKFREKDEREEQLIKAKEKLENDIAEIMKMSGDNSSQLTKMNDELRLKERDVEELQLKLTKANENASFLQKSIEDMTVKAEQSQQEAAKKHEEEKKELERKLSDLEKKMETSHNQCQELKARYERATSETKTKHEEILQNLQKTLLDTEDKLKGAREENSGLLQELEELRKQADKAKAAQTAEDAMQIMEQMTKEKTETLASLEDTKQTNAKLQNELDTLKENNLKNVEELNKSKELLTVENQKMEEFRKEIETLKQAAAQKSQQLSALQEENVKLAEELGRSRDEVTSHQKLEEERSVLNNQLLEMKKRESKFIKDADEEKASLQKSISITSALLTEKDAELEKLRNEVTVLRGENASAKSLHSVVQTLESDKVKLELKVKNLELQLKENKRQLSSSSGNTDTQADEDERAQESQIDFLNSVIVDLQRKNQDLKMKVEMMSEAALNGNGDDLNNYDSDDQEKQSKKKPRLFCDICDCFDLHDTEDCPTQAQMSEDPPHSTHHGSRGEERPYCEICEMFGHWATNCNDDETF
inactive: [1] 0.055 | [2] -0.04 | [3] 0.049 | [4] -0.073 | [5] -0.01 | [6] -0.049 | [7] 0.015 | [8] -0.015 | [9] 0.029 | [10] -0.059 | [12] 0.167 | [13] -0.035 | [14] 0.002 | [15] -0.151

DARS (UniProt P14868)
inactive: [1] 0.01 | [2] -0.004 | [3] -0.032 | [4] -0.015 | [5] 0.063 | [6] -0.007 | [7] 0.01 | [8] 0.044 | [9] -0.008 | [10] 0.002 | [11] 0.003 | [13] 0.056 | [14] 0.019 | [15] 0.035
active: [12] -0.327

COG2 (UniProt Q14746)
active: [12] -0.315
inactive: [1] 0.024 | [2] 0.008 | [3] -0.024 | [4] 0.096 | [5] -0.002 | [6] -0.029 | [7] -0.06 | [8] 0.055 | [9] 0.001 | [10] 0.009 | [11] -0.031 | [13] 0.055 | [14] 0.061 | [15] 0.058

DNAAF5 (UniProt Q86Y56)
active: [12] -0.313
inactive: [1] -0.015 | [2] 0.004 | [3] -0.118 | [4] -0.024 | [5] 0.007 | [6] -0.1 | [7] -0.002 | [8] 0.073 | [9] 0.006 | [10] 0.024 | [11] 0.029 | [13] 0.129 | [14] 0.02 | [15] -0.012

COASY isoform 2 (UniProt Q13057)
active: [12] -0.214
inactive: [1] -0.043 | [2] -0.015 | [3] -0.071 | [4] -0.023 | [5] 0.069 | [6] -0.078 | [7] 0.012 | [8] 0.041 | [9] -0.023 | [10] -0.046 | [11] 0.018 | [13] 0.075 | [14] 0.006 | [15] 0.019

CLPTM1L (UniProt Q96KA5)
Sequence of UniProt Q96KA5 (Q96KA5 whole entry, looked up): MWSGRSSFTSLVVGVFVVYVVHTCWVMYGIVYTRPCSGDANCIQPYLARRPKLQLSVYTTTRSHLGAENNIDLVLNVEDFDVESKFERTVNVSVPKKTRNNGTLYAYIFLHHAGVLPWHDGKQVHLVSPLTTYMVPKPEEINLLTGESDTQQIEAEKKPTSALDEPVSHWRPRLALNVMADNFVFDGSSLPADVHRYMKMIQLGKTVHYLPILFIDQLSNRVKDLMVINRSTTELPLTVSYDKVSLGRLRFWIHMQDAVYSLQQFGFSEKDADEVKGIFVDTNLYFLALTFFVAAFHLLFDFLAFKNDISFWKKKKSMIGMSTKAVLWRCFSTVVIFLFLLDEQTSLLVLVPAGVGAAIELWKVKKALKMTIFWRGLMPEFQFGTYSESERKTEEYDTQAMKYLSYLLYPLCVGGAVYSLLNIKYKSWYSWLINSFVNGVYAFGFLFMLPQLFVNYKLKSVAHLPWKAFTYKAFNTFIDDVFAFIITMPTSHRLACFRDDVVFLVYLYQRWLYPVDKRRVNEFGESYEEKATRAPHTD
inactive: [1] 0.037 | [2] -0.005 | [3] 0.006 | [4] 0 | [5] -0.016 | [6] 0.011 | [7] -0.026 | [8] 0.046 | [9] 0.016 | [10] -0.069 | [11] -0.045 | [12] 0.136 | [13] 0.012 | [14] 0.012 | [15] -0.039

CSNK2B (UniProt P67870)
active: [13] 0.595
inactive: [1] 0.086 | [2] -0.029 | [3] -0.014 | [4] 0.034 | [5] -0.006 | [6] -0.005 | [7] -0.058 | [8] 0.028 | [9] 0.042 | [10] -0.049 | [11] 0.2 | [12] -0.016 | [14] 0.023 | [15] 0.241

DNAJC24 (UniProt Q6P3W2)
inactive: [1] 0 | [2] -0.093 | [3] 0.062 | [4] 0.02 | [5] -0.039 | [6] -0.042 | [7] 0.063 | [8] 0.054 | [9] -0.041 | [10] -0.015 | [11] -0.159 | [12] 0.053 | [13] -0.017 | [14] -0.014 | [15] -0.046
